In the supplement of paper PMC8728848:
The full list was thinned out, with the strongest signals kept by preference.

Experiments:
Assay in all cases: glycan array binding signal (z-score within array); higher = stronger binding
Conditions in all cases: glycan notation: IUPAC condensed, linker removed
[1] = biological target: Fuc(a1-2)Gal(b1-3)GalNAc(a1-3)[Fuc(a1-2)]Gal(b1-4)GlcNAc
In short: (§1)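 Glycan array data were curated from 3228 arrays in the Consortium for Functional Glycomics database and kept only where the protein sequence was available. Glycan names were converted to IUPAC-condensed notation, and columns mapping to the same glycan were averaged. The binding signal is a within-array Z-score, averaged across arrays of the same protein sequence at different concentrations or buffers and across linkers. Negative Z-scores can be read as non-binding.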

[2] = biological target: Fuc(a1-2)Gal(b1-4)GlcNAc(b1-2)[Fuc(a1-2)Gal(b1-4)GlcNAc(b1-4)]Man(a1-3)[Fuc(a1-2)Gal(b1-4)GlcNAc(b1-2)Man(a1-6)]Man(b1-4)GlcNAc(b1-4)GlcNAc
In short: as §1

[3] = biological target: Fuc(a1-2)Gal6S(b1-3)GlcNAc6S
In short: as §1

[4] = biological target: Fuc(a1-2)[Gal(a1-3)]Gal(b1-4)[Fuc(a1-3)]GlcNAc(b1-3)GalNAc
In short: as §1

[5] = biological target: Fuc(a1-2)[GalNAc(a1-3)]Gal(b1-4)[Fuc(a1-3)]GlcNAc(b1-3)GalNAc
In short: as §1

[6] = biological target: Fuc(a1-3)[Gal(b1-4)]GlcNAc(b1-4)Gal(b1-4)[Fuc(a1-3)]GlcNAc
In short: as §1

Gal(a1-2)Gal = biological target: Gal(a1-2)Gal
In short: as §1

Gal(a1-3)Gal(b1-3)GlcNAc = biological target: Gal(a1-3)Gal(b1-3)GlcNAc
In short: as §1

[7] = biological target: Gal(a1-4)Gal(b1-3)GlcNAc(b1-2)Man(a1-3)[Gal(a1-4)Gal(b1-3)GlcNAc(b1-2)Man(a1-6)]Man(b1-4)GlcNAc(b1-4)GlcNAc
In short: as §1

[8] = biological target: Gal(b1-3)GalNAc(a1-3)[Fuc(a1-2)]Gal(b1-4)GlcNAc
In short: as §1

[9] = biological target: Gal(b1-3)GalNAc(b1-4)Gal(b1-4)Glc
In short: as §1

[10] = biological target: Gal(b1-3)GlcNAc(b1-3)Gal(b1-4)GlcNAc(b1-3)Gal(b1-4)GlcNAc(b1-2)[Gal(b1-3)GlcNAc(b1-3)Gal(b1-4)GlcNAc(b1-3)Gal(b1-4)GlcNAc(b1-6)]Man(a1-6)[Gal(b1-3)GlcNAc(b1-3)Gal(b1-4)GlcNAc(b1-3)Gal(b1-4)GlcNAc(b1-2)Man(a1-3)]Man(b1-4)GlcNAc(b1-4)[Fuc(a1-6)]GlcNAc
In short: as §1

[11] = biological target: Gal(b1-4)GlcNAc(b1-3)Gal(b1-4)GlcNAc(b1-2)Man(a1-3)[Gal(b1-4)GlcNAc(b1-3)Gal(b1-4)GlcNAc(b1-2)Man(a1-6)]Man(b1-4)GlcNAc(b1-4)GlcNAc
In short: as §1

[12] = biological target: Gal(b1-4)GlcNAc(b1-3)Gal(b1-4)GlcNAc(b1-3)Gal(b1-4)GlcNAc(b1-3)Gal(b1-4)GlcNAc(b1-3)Gal(b1-4)GlcNAc(b1-2)[Gal(b1-4)GlcNAc(b1-3)Gal(b1-4)GlcNAc(b1-3)Gal(b1-4)GlcNAc(b1-3)Gal(b1-4)GlcNAc(b1-3)Gal(b1-4)GlcNAc(b1-6)]Man(a1-6)[Gal(b1-4)GlcNAc(b1-3)Gal(b1-4)GlcNAc(b1-3)Gal(b1-4)GlcNAc(b1-3)Gal(b1-4)GlcNAc(b1-3)Gal(b1-4)GlcNAc(b1-2)Man(a1-3)]Man(b1-4)GlcNAc(b1-4)[Fuc(a1-6)]GlcNAc
In short: as §1

[13] = biological target: Gal(b1-4)GlcNAc(b1-6)Gal(b1-4)GlcNAc
In short: as §1

Gal3S(b1-4)GlcNAc = biological target: Gal3S(b1-4)GlcNAc
In short: as §1

Gal3S6S(b1-4)GlcNAc6S = biological target: Gal3S6S(b1-4)GlcNAc6S
In short: as §1

Gal4S(b1-4)GlcNAc = biological target: Gal4S(b1-4)GlcNAc
In short: as §1

Gal6P(b1-4)GlcNAc = biological target: Gal6P(b1-4)GlcNAc
In short: as §1

Gal6S(b1-3)GlcNAc6S = biological target: Gal6S(b1-3)GlcNAc6S
In short: as §1

Gal6S(b1-4)GlcNAc6S = biological target: Gal6S(b1-4)GlcNAc6S
In short: as §1

[14] = biological target: GalNAc(b1-4)GlcNAc(b1-2)Man
In short: as §1

[15] = biological target: GalNAc3S(b1-4)[Fuc(a1-3)]GlcNAc
In short: as §1

GalNAc4S6S(b1-4)GlcNAc = biological target: GalNAc4S6S(b1-4)GlcNAc
In short: as §1

[16] = biological target: Glc(a1-6)Glc(a1-6)Glc(a1-6)Glc
In short: as §1

Glc(b1-6)Glc = biological target: Glc(b1-6)Glc
In short: as §1

[17] = biological target: GlcNAc(a1-4)Gal(b1-4)GalNAc
In short: as §1

[18] = biological target: GlcNAc(b1-2)Gal(b1-3)GalNAc
In short: as §1

[19] = biological target: GlcNAc(b1-3)Gal(b1-4)GlcNAc(b1-2)[GlcNAc(b1-3)Gal(b1-4)GlcNAc(b1-6)]Man(a1-6)[GlcNAc(b1-3)Gal(b1-4)GlcNAc(b1-2)Man(a1-3)]Man(b1-4)GlcNAc(b1-4)GlcNAc
In short: as §1

[20] = biological target: GlcNAc(b1-3)Gal(b1-4)GlcNAc(b1-3)Gal(b1-4)GlcNAc(b1-2)[GlcNAc(b1-3)Gal(b1-4)GlcNAc(b1-3)Gal(b1-4)GlcNAc(b1-6)]Man(a1-6)[GlcNAc(b1-3)Gal(b1-4)GlcNAc(b1-3)Gal(b1-4)GlcNAc(b1-2)Man(a1-3)]Man(b1-4)GlcNAc(b1-4)[Fuc(a1-6)]GlcNAc
In short: as §1

[21] = biological target: GlcNAc(b1-4)GlcNAc(b1-4)GlcNAc
In short: as §1

[22] = biological target: Neu5Ac(a2-3)Gal(b1-3)GlcNAc(b1-2)Man(a1-3)[Neu5Ac(a2-3)Gal(b1-3)GlcNAc(b1-2)Man(a1-6)]Man(b1-4)GlcNAc(b1-4)GlcNAc
In short: as §1

[23] = biological target: Neu5Ac(a2-3)Gal(b1-3)GlcNAc(b1-3)Gal(b1-3)GlcNAc
In short: as §1

[24] = biological target: Neu5Ac(a2-3)Gal(b1-3)GlcNAc(b1-3)GalNAc
In short: as §1

[25] = biological target: Neu5Ac(a2-3)Gal(b1-4)GlcNAc(b1-3)Gal
In short: as §1

[26] = biological target: Neu5Ac(a2-3)Gal(b1-4)GlcNAc(b1-3)Gal(b1-4)GlcNAc(b1-6)[Gal(b1-3)]GalNAc
In short: as §1

[27] = biological target: Neu5Ac(a2-3)Gal(b1-4)GlcNAc6S
In short: as §1

Neu5Ac(a2-6)Gal = biological target: Neu5Ac(a2-6)Gal
In short: as §1

[28] = biological target: Neu5Ac(a2-6)Gal(b1-4)GlcNAc(b1-2)Man(a1-3)[GlcNAc(b1-4)][Neu5Ac(a2-6)Gal(b1-4)GlcNAc(b1-2)Man(a1-6)]Man(b1-4)GlcNAc(b1-4)GlcNAc
In short: as §1

[29] = biological target: Neu5Ac(a2-6)Gal(b1-4)GlcNAc(b1-3)Gal(b1-4)[Fuc(a1-3)]GlcNAc(b1-3)Gal(b1-4)[Fuc(a1-3)]GlcNAc
In short: as §1

[30] = biological target: Neu5Ac(a2-6)GalNAc(b1-4)GlcNAc6S
In short: as §1

[31] = biological target: Neu5Ac(a2-8)Neu5Ac(a2-8)Neu5Ac(a2-3)Gal(b1-4)Glc
In short: as §1

[32] = biological target: Neu5Gc(a2-3)Gal(b1-3)[Fuc(a1-4)]GlcNAc
In short: as §1

B1: MFG-E8 (Mus musculus), P21956 (protein)
chain: MQVSRVLAALCGMLLCASGLFAASGDFCDSSLCLNGGTCLTGQDNDIYCLCPEGFTGLVCNETERGPCSPNPCYNDAKCLVTLDTQRGDIFTEYICQCPVGYSGIHCETETNYYNLDGEYMFTTAVPNTAVPTPAPTPDLSNNLASRCSTQLGMEGGAIADSQISASSVYMGFMGLQRWGPELARLYRTGIVNAWTASNYDSKPWIQVNLLRKMRVSGVMTQGASRAGRAEYLKTFKVAYSLDGRKFEFIQDESGGDKEFLGNLDNNSLKVNMFNPTLEAQYIKLYPVSCHRGCTLRFELLGCELHGCSEPLGLKNNTIPDSQMSASSSYKTWNLRAFGWYPHLGRLDNQGKINAWTAQSNSAKEWLQVDLGTQRQVTGIITQGARDFGHIQYVASYKVAHSDDGVQWTVYEEQGSSKVFQGNLDNNSHKKNIFEKPFMARYVRVLPVSWHNRITLRLELLGC
In the case of B1, the “glycan array binding signal (z-score)” value [1] is reported as 0.179, the “glycan array binding signal (z-score)” value [2] is reported as 0.01 and the “glycan array binding signal (z-score)” value [3] is reported as 8.57. For the same binder, the “glycan array binding signal (z-score)” value [4] was 2.33, the “glycan array binding signal (z-score)” value [5] was 1.65 and the “glycan array binding signal (z-score)” value [6] was -0.206. For the same binder, the “glycan array binding signal (z-score)” value (Gal(a1-2)Gal) was 0.39, the “glycan array binding signal (z-score)” value (Gal(a1-3)Gal(b1-3)GlcNAc) was -0.404 and the “glycan array binding signal (z-score)” value [7] was -0.165. For the same binder, the “glycan array binding signal (z-score)” value [8] was -0.266, the “glycan array binding signal (z-score)” value [9] was -0.553 and the “glycan array binding signal (z-score)” value [10] was 0.221. For the same binder, the “glycan array binding signal (z-score)” value [11] was 2.48, the “glycan array binding signal (z-score)” value [12] was -0.342 and the “glycan array binding signal (z-score)” value [13] was -0.115. For the same binder, the “glycan array binding signal (z-score)” value (Gal3S(b1-4)GlcNAc) was -0.46, the “glycan array binding signal (z-score)” value (Gal3S6S(b1-4)GlcNAc6S) was 2.81 and the “glycan array binding signal (z-score)” value (Gal4S(b1-4)GlcNAc) was -0.4. For the same binder, the “glycan array binding signal (z-score)” value (Gal6P(b1-4)GlcNAc) was 1.22, the “glycan array binding signal (z-score)” value (Gal6S(b1-3)GlcNAc6S) was 3.04 and the “glycan array binding signal (z-score)” value (Gal6S(b1-4)GlcNAc6S) was 2.98. For the same binder, the “glycan array binding signal (z-score)” value [14] was -0.038, the “glycan array binding signal (z-score)” value [15] was 0.832 and the “glycan array binding signal (z-score)” value (GalNAc4S6S(b1-4)GlcNAc) was 9.76. The “glycan array binding signal (z-score)” value [16] was -0.038, the “glycan array binding signal (z-score)” value (Glc(b1-6)Glc) was 2.4 and the “glycan array binding signal (z-score)” value [17] was 5.5. The “glycan array binding signal (z-score)” value [18] was 0.853, the “glycan array binding signal (z-score)” value [19] was -0.881 and the “glycan array binding signal (z-score)” value [20] was -0.08. For the same binder, the “glycan array binding signal (z-score)” value [21] was -0.582, the “glycan array binding signal (z-score)” value [22] was -0.096 and the “glycan array binding signal (z-score)” value [23] was -1.04. For the same binder, the “glycan array binding signal (z-score)” value [24] was 0.592, the “glycan array binding signal (z-score)” value [25] was 0.469 and the “glycan array binding signal (z-score)” value [26] was -0.309. The “glycan array binding signal (z-score)” value [27] was -0.285, the “glycan array binding signal (z-score)” value (Neu5Ac(a2-6)Gal) was 0.316 and the “glycan array binding signal (z-score)” value [28] was 0.277. The “glycan array binding signal (z-score)” value [29] was -0.437, the “glycan array binding signal (z-score)” value [30] was 3.05 and the “glycan array binding signal (z-score)” value [31] was -0.889. The “glycan array binding signal (z-score)” value [32] was 2.55.
